In PubChem BioAssay AID624345 (National Center for Advancing Translational Sciences (NCATS), 2012):
The source made the active and inactive calls.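 The calls were made as follows: active = IC50 of 75 µM or lower for blocking USP2 cleavage of diubiquitin, judged on gels; inconclusive = IC50 above 75 µM but below 100 µM; inactive = IC50 of 100 µM or more.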

molecular target: Ubiquitin carboxyl-terminal hydrolase 2 (Homo sapiens) (UniProt O75604); experiment: Inhibitors of USP1/UAF1: Hit Validation in USP2 Diubiquiting Gel Assay; conditions: USP2 K63-diubiquitin cleavage, SDS-PAGE gel densitometry
Description: Deubiquitinating enzymes (DUBs) are a class of enzymes that can cleave isopeptide bond formed between the C-terminal carboxylate of ubiquitin and a lysine side-chain amino group on the target protein. Among them, ubiquitin specific proteases (USPs) constitute the largest DUB family. Human USPs are emerging as promising targets for pharmacological intervention because of their connection to a number of human diseases, including prostate, colon and breast cancer (1, 2), pediatric acute lymphoblastic leukemia (3), and familial cylindromatosis (4). The advantage of inhibiting USPs lies in the potential specificity of therapeutic intervention that can lead to better efficacy and reduce nonspecific side effects. In a collaboration between the University of Delaware and the NIH Chemical Genomics Center, a high-throughput screen assay was developed to screen for USP1/UAF1 inhibitors. This miniaturized assay has a fluorescent read-out and is used to screen the NIH Molecular Libraries Small Molecule Repository (MLSMR) in order to identify a small molecule that inhibits USP1. Follow-up assays have also been developed to further test the hits from the primary screen. This assay validates the hits identified from the primary screen using a USP2 diubiquiting gel assay. NIH Chemical Genomics Center [NCGC] NIH Molecular Libraries Probe Centers Network [MLPCN] MLPCN Grant: DA030552 Assay Submitter (PI): Zhihao Zhuang, University of Delaware 1. Priolo, C., et al. (2006) The isopeptidase USP2a protects human prostate cancer from apoptosis. Cancer Res 66, 8625-8632 2. Popov, N., et al. (2007) The ubiquitin-specific protease USP28 is required for MYC stability. Nat Cell Biol 9, 765-774 3. […]
The inhibition assay contains 20 nM USP2, 2 microM K63 linked diubiquitin, and inhibitors at varied concentrations (0.08 microM - 114 microM). […] The intensity of the individual diubiquitin and monoubiquitin band was quantified using Quantity One 4.3.1 (Biorad, Hercules, CA). The percentage of the conversion was determined and used to calculate the reaction rate. […]

Ubiquitin carboxyl-terminal hydrolase 2 (Homo sapiens), sequence (O75604 whole entry, looked up): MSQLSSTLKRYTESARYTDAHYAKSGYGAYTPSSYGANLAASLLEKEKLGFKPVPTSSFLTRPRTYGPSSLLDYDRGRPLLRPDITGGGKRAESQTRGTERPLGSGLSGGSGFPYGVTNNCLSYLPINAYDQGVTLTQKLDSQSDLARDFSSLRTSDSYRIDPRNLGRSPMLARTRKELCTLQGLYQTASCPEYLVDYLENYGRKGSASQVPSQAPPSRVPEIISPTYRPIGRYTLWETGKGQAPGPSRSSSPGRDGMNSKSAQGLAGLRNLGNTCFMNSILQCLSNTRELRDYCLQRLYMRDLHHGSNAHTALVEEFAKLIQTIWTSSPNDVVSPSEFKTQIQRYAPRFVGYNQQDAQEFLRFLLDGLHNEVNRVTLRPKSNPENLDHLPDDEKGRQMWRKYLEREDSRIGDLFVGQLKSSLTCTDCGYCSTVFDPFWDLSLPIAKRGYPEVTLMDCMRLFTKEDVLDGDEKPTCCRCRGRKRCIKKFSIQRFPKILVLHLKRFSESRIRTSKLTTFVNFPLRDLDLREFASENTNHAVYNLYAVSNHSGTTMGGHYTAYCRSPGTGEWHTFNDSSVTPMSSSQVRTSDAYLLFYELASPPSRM

outcome, inactive:
FC(F)(F)c1ccccc1-c1nc(NCc2cccs2)c2ccccc2n1
Cc1ccccc1-c1nc(NCc2cccs2)c2ccccc2n1
Cc1cccc(CNc2ccnc(-c3ccccc3C(F)(F)F)n2)c1
